# Measurements from PubChem BioAssay (NCATS).
# Results filed as inconclusive are left out. The source made the active and inactive calls. Calls follow the shape of the dose curve; as a rule, active = well fitted inhibition curve with a large enough effect; inconclusive = small, poorly fitted or top-dose-only effect; inactive = flat fitted curve, though single readings scatter.
# Molecular target: Calcium and integrin-binding protein 1 (Homo sapiens) (UniProt Q99828)
# Experiment: Primary qHTS for Identification of Calcium Integrin Binding Protein 1 (CIB1) Competitor (AID 1508620); also: top concentration of the series differs between compounds
# Conditions: CIB1-GST / FITC-alphaIIb peptide fluorescence polarization; series mostly up to 114 µM; activity change, negative = inhibition: at the top concentration
# Method in brief: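 Fluorescence polarization competition: GST-tagged CIB1 (1 uM final) preincubated with compound 15 min at room temperature, then FITC-labelled alphaIIb peptide (100 nM final) added. After 15 min at room temperature, polarization read at Ex 480/Em 540.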
# % is scaled to controls: 0 for no effect and ±100 for the full control effect.
# Sequence of Calcium and integrin-binding protein 1 (Homo sapiens) (Q99828 whole entry, looked up): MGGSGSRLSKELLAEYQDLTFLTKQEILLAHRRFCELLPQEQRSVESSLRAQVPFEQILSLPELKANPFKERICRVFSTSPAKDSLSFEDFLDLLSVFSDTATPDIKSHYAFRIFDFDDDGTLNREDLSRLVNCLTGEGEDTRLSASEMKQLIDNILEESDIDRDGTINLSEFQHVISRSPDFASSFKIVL
Compound,"activity change, negative = inhibition",Potency
CC(C)(NC(=O)Nc1ccccc1Cl)C(=O)N1CCC(C(=O)O)CC1,-6.52% (inactive),
COc1ccc(NC(=O)c2cnn3c(C)cc(C)nc23)cc1,2.74% (inactive),
COc1ccc(C2Nc3ccccc3C(=O)N2Cc2ccc(Cl)cc2)cc1COc1ccc(NC(C)=O)cc1 (stereo not given),3.44% (inactive),
O=C1CCCC2=C1C(c1[nH]ncc1Cl)NC(=NCc1ccccn1)N2 (stereo not given),-2.52% (inactive),
O=[S+]([O-])(Nc1nccs1)c1ccc(NCc2ccc(Cl)c(Cl)c2)cc1,-13.8% (inactive),
COc1ccc(NCc2ccc(O)c3ncccc23)nc1,20.3% (inactive),
NC(=O)C1CCN(c2nc(-c3cccs3)cs2)CC1,-2.72% (inactive),
COc1ccccc1NC(=O)C1=C(C)NC(Nc2nc3ccccc3o2)=NC1c1ccccc1Br (stereo not given),5.63% (inactive),
O=C(Nc1nc(Nc2cc(F)cc(F)c2)nc(NC2CCCC2)n1)OCc1ccccc1,-2.55% (inactive),
COc1cc(O)c(C(CC(=O)N2CCCC(COc3ccc(F)cc3)C2)c2ccc3c(c2)OCO3)c(OC)c1 (stereo not given),1.23% [at 228 µM] (inactive),
COc1ccc(C2=Nn3c(nnc3-c3cccc(OC)c3OC)SC2)cc1,-2.01% (inactive),
c1ccc(OCc2nnc3n2N=C(c2ccccc2)CS3)cc1,,inactive
N#Cc1nc(Nc2ccc(F)cc2)nc(NC2CCCC2)n1,-1.93% (inactive),
O=C(Nc1ccc(Cl)c(S(=O)(=O)N2CCOCC2)c1)c1ccc(S(=O)(=O)N2CCOCC2)cc1,1.09% (inactive),
N#Cc1nc(-c2cccc3ccccc23)oc1N,3.27% (inactive),
O=C1NS(=O)(=O)c2cc3c(cc21)C(=O)NS3(=O)=O,0.825% (inactive),
Cn1ccc2cc(-c3ccc4ncnc(NCc5cccnc5)c4c3)ccc21,-3.03% (inactive),
COC(=O)c1ccc(Cn2ncc3c4sc(C)cc4n(C)c3c2=O)cc1,2.73% (inactive),
COc1cccc(Nc2ccc(N3CCN(C(C)=O)CC3)cc2)c1OC,-0.112% (inactive),
Cc1cc(C)n2ncc(C(=O)NCc3ccccc3)c2n1,1.05% (inactive),

Compound,"activity change, negative = inhibition",Potency
Cc1ccc(OCCn2c(CCNC(=O)c3c(F)cccc3F)nc3ccccc32)cc1,2.21% (inactive),
O=[S+]([O-])(Nc1ccccc1)c1ccc(NCc2cccc(Cl)c2F)cc1,8.19% (inactive),
O=C1c2ccccc2C(=O)N1c1cccc2ccncc12,-3.22% (inactive),
O=C(OCC#CCSc1nnc(-c2cccc3ccccc23)o1)c1cccc(F)c1,3.27% (inactive),
O=[S+]([O-])(c1ccc2c(c1)OCCO2)N1CCN([S+](=O)([O-])c2c(F)cc(O)cc2F)CC1,-0.145% (inactive),
CCOc1ccc(CCNC(=O)c2cc3sccc3n2Cc2ccccc2)cc1OCC,0.206% (inactive),
O=C(NC1CCCc2c1cnn2-c1ccc(F)cc1F)c1ccncc1 (stereo not given),3.27% (inactive),
COc1cccc(CNc2ccc(S(=O)(=O)Nc3cccnc3)cc2)c1O,-4% (inactive),
Cn1nnnc1Sc1ncnc2scc(-c3ccc([N+](=O)[O-])cc3)c12,-17.5% (inactive),
CC(C)(C)OC(=O)N1CCN(c2ccc(NCc3ccnc(-c4ccc(C#N)cc4)n3)cc2)CC1,-3.93% (inactive),
N#Cc1ccc(-c2csc(N3CCC(C(N)=O)CC3)n2)cc1,2.82% (inactive),
CCN(CC)c1cc2c(cc1S(=O)(=O)Nc1ccc(C)c(C)c1)CCC(=O)N2,4.9% (inactive),
N=c1c2c(ncn1-c1ccccc1)Oc1ccc3ccccc3c1C2c1ccc2c(c1)OCCO2 (stereo not given),56.6% (inactive),
O=C(CN1C(=O)CC(c2ccco2)Sc2ccccc21)Nc1ccccc1F (stereo not given),-4.31% (inactive),
CC1(C)CC(=O)C2=C(C1)NC(Nc1nc3ccccc3o1)=NC21CCCCC1,-4.19% (inactive),
CCNC(=O)c1ccc(-c2ccc3ncnc(NCC(C)(C)C)c3c2)o1,-8.62% (inactive),
CC(=O)c1ccc(NC(=O)c2cnn3c(C)cc(C)nc23)cc1,4.1% (inactive),
CC(=O)Nc1cccc(S(=O)(=O)Nc2ccc(C)c(C)c2)c1,4.3% (inactive),
Cc1cc(C)n2ncc(C(=O)Nc3cc(Cl)cc(Cl)c3)c2n1,-0.808% (inactive),
O=C(Cn1ncccc1=O)NCCc1ccccc1,3.14% (inactive),
